# According to PubChem BioAssay (Tox21):
# “And” between values parts separate entries of the source, which are not always exact repeats. Identical values can stand only once. Inconclusive results are not listed. Where a call stands in place of a potency, no number is given. The source made the active and inactive calls. Calls follow the shape of the dose curve; as a rule, active = well fitted cell-killing curve with a large enough effect in the repeat runs; inconclusive = weak or mixed curves, or effect the other way; inactive = no such curve, though single readings can be large or run the other way.
# Assay: qHTS assay to identify small molecule agonists of the estrogen receptor alpha (ER-alpha) signaling pathway in the presence of an antagonist - cell viability counter screen (AID 1259386); also: nearly all actives have a fitted effect of over 30% in size
# Details: VM7Luc4E2 viability, CellTiter-Fluor fluorescence, 22 h; series mostly up to 92.4 µM
# Outline: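 Compounds tested at 15 concentrations for 22 h at 37C alongside 10.0nM (final) ICI-182,780 antagonist, in VM7Luc4E2 cells grown in phenol red-free, charcoal-stripped medium. Viability read by CellTiter-Fluor fluorescence after 1 h reagent incubation.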
# Potency is read from the fitted curve at half-maximal effect.
SMILES,Potency,"activity change, negative = cytotoxicity"
Cc1c(C)c2c(c(C)c1O)CCC(C)(COc1ccc(CC3SC(=O)NC3=O)cc1)O2 (stereo unspecified),inactive,–
C=CC(=O)OCC(CO)(COC(=O)C=C)COC(=O)C=C,17.3 µM (active) and 27.3 µM (active),–
Fc1ccc([C@@H]2CCNC[C@H]2COc2ccc3c(c2)OCO3)cc1,inactive,–
CCCC/C=C/CCCCO,inactive,–
Cc1ccc(O)c(C(C)(C)C)c1,inactive,–
COc1cccc(N)c1,inactive,–
Cc1cc(O)c2ccccc2c1O,29.8 µM (active),–
CSc1ccc(C(=O)c2[nH]c(=O)[nH]c2C)cc1,inactive,–
Nc1ccc(N)c2ccccc12,30.6 µM (active),–
CCCCCCCC[P+](CCCCCCCC)(CCCCCCCC)CCCCCCCC,2.71 µM (active),–
Oc1c(Cl)cc(Cl)c2cccnc12,inactive,–
CCCCCCCCOC(=O)c1ccc(O)cc1,inactive,–
NC(=NCCCCCCN=C(N)/N=C(\N)Nc1ccc(Cl)cc1)/N=C(\N)Nc1ccc(Cl)cc1,inactive,–
CC(NN)c1ccccc1 (stereo unspecified),–,-1.38% [at 19 µM] (inactive)
C=CC(=O)OCCn1c(=O)n(CCOC(=O)C=C)c(=O)n(CCOC(=O)C=C)c1=O,48.6 µM (active),–
CCN(CCC#N)c1ccc(N=Nc2c(Cl)cc([N+](=O)[O-])cc2Cl)cc1,8.63 µM (active),–
CS(=O)(=O)CCNCc1ccc(-c2ccc3ncnc(Nc4ccc(OCc5cccc(F)c5)c(Cl)c4)c3c2)o1,inactive,–
Oc1ccc2cc(SSc3ccc4cc(O)ccc4c3)ccc2c1,inactive,–
CCCCC(CC)COC(=O)c1ccccc1C(=O)O (stereo unspecified),inactive,–
CC1=C(/C=C/C(C)=C/C=C/C(C)=C/C=O)C(C)(C)CCC1,60.8 µM (active),–
CCCCCCCCCCCC(=O)NCCCN(C)C,inactive,–
